An excerpt weighted towards active compounds, which were near 19% of everything screened.
TGFb inhibitor: TGF-b pathway inhibition. HepG2 CAGA-GFP TGF-b/SMAD3 reporter, GFP fluorescence, 18 h; TGF-beta stimulated, 500 pg/mL final. Potency, µM (series often up to 46.1 µM), without a hit: at the top dose activity, negative = inhibition, hits mostly inhibitors. hit rate 1.2% among 410,000. AID 588855; also: potency is read from the fitted curve at half-maximal effect; % is scaled to controls: 0 for no effect and ±100 for the full control effect; nearly all actives have a fitted effect of over 65% in size
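HEPG2 CAGA-GFP, 1000 cells/well; 2 h settle, 37 C; cpd via pin tool; TGF-b 500 pg/mL final; 18 h, 37 C; GFP imaging ex488/em500-530; %Activity normalised to -TGF-b and +DMSO controls; CRC fit, curve class.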
IL-1B inflam inh: inhibitors of inflammasome signaling (IL-1 beta secretion) | THP-1 LPS/ATP IL-1B secretion, AlphaLISA, 16 h; hits give low values | AID 743279 | hit rate 4.7% among 360,000 | activity change, % at 57.5 µM; in the data active = activity change below about -50%; inconclusive = mostly about -30% to -49%; also: % is scaled to controls: 0 for no effect and ±100 for the full control effect
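THP-1 cells pretreated 1 hr with compounds (up to 57.5 uM final), then stimulated with LPS (250 ng/mL final) plus ATP (1.25 mM final); secreted IL-1B measured by AlphaLISA after 16 hr, decreased signal indicating inhibition.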
TDP1 cell CPT: DT40-hTDP1 cell growth loss with CPT. hit rate 12% among 420,000. Potency, µM (doses to about 46.2 µM), inactives show at the top dose activity change, negative = growth inhibition, most hits filed as inhibitors. chicken DT40 Tdp1-/-;hTDP1 cells + 20 nM CPT, ATP luminescence, 48 h; also: potency is read from the fitted curve at half-maximal effect; % is scaled to controls: 0 for no effect and ±100 for the full control effect; nearly all actives have a fitted effect of over 55% in size
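Chicken DT40 Tdp1-/- cells complemented with human TDP1, 400 cells/well, exposed to compounds plus 20 nM camptothecin for at least 48 h at 37 C; viability read as ATP content by CellTiter-Glo luminescence.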
HepG2 viability: kills HepG2 cells in TGF-b inhibitor counter-screen | Potency, µM (top dose mostly 46.1 µM), without a hit: at the highest dose activity change, negative = cytotoxicity, usual class: cytotoxic | hit rate 0.76% among 410,000 | HepG2 CAGA-GFP viability, ATP luminescence, 18 h | AID 588856; also: potency is read from the fitted curve at half-maximal effect
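HepG2 CAGA-GFP cells (1000/well, DMEM with 1% FBS) received compound, then TGF-beta at 500 pg/mL final, and were incubated 18 hours at 37 degrees C. Viability was read by CellTiter-Glo luminescence. Media-only wells were set as complete cell-killing and DMSO as no toxicity.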
TDP1 cell noCPT: qHTS for Inhibitors of human tyrosyl-DNA phosphodiesterase 1 (TDP1): qHTS in cells in absence of CPT; DT40 Tdp1-/- hTDP1 cells, no CPT, ATP luminescence, 48 h; Potency, µM (titrated, usually from 46.2 µM), for inactives: top-dose activity change, negative = growth inhibition, hits mostly inhibitors; hit rate 15% among 420,000; also: potency is read from the fitted curve at half-maximal effect; % is scaled to controls: 0 for no effect and ±100 for the full control effect; nearly all actives have a fitted effect of over 55% in size
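Stably hTDP1-transfected Tdp1-null chicken DT40 cells were treated with library compounds minus camptothecin and grown for at least 48 hr at 37 °C, after which cellular ATP was quantified by luminescence.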
TDP1 inh: TDP1 (human) enzyme inhibition | recombinant TDP1, AlphaScreen DNA substrate cleavage | hit rate 0.28% among 350,000 | Potency, µM (titrated, usually from 130 µM), without a hit: at the top dose activity change, negative = inhibition, most hits filed as inhibitors | Q9NUW8; also: potency is read from the fitted curve at half-maximal effect; % is scaled to controls: 0 for no effect and ±100 for the full control effect; nearly all actives have a fitted effect of over 40% in size
Target sequence (Q9NUW8 whole entry, looked up): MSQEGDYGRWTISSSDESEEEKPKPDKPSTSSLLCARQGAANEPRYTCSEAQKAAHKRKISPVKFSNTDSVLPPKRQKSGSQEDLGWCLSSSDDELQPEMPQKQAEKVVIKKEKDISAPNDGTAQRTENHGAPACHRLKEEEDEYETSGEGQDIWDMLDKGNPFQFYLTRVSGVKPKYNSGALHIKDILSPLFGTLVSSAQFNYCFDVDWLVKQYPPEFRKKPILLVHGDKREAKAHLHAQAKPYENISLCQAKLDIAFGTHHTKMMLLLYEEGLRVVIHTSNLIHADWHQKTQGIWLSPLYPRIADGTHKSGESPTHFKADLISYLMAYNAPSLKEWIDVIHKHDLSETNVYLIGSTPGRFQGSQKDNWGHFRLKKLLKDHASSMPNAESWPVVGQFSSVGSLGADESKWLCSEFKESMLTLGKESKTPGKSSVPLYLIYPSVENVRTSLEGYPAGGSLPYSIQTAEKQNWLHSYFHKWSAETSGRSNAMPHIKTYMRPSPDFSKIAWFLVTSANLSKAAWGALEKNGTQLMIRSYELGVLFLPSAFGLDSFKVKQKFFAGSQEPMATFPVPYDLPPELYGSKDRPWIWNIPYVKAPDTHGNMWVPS
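Steps: enzyme plus compound, 15 min RT; add biotin/phosphotyrosine-FITC oligonucleotide (15 nM final), react 5 min; add donor/acceptor beads (10 ug/ml final), 10 min; read AlphaScreen. Tdp1 at 1 nM final.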
Active calls of the source: *; u = inconclusive; x = no result shown; [ ] = another dose, or the depositor's remark. Unless noted, calls follow the shape of the dose curve; as a rule, active = well fitted curve in the direction sought with a large enough effect; inconclusive = small, poorly fitted or top-dose-only effect, or another doubt; inactive = no such curve, though single readings can be large; an effect the other way counts as inactive or inconclusive.

SMILES | TGFb inhibitor | IL-1B inflam inh | TDP1 cell CPT | HepG2 viability | TDP1 cell noCPT | TDP1 inh
CCOC(=O)c1c(N)sc2c1CCN(Cc1ccccc1)C2 | 7% | x | u | -3% | 15µM* | 9%
CC(=O)N(C(C)=O)c1ncnc2c1c(-c1ccc(Cl)cc1)nn2C(C)(C)C | u | -83* | u | -36% | 18µM* | 4%
COc1ccc(Cl)c(-c2cc(C(=O)NCc3ccco3)[nH]n2)c1 | 18% | -30 | -23% | 14% | -23% | x
CN(C)c1ccc(-c2nccc(NCCN3CCOCC3)n2)cc1 | x | x | u | x | u | 7%[56.1 µM]
CN(C)S(=O)(=O)n1cc(/C=C(\NC(=O)c2ccccc2)C(=O)N2CCCCC2)c2ccccc21 | -21% | -13 | 23µM* | 2% | 18µM* | x
CC(C)(C)NC(=O)CCc1nnc(Cc2c[nH]c3ccccc23)o1 | -2% | 23 | u | -10% | 1% | 0%
COc1cc(/C=C2/CCc3ccccc3C2=O)cc(OC)c1OC | -22% | -99* | u | -8% | 15µM* | 1%
CC1(C)C(=O)NC(=O)N1Cc1ccccc1 | -5% | 4 | -1% | 4% | -10% | 0%
Cc1ccc(Cl)cc1N1CCN(C(=O)c2sc3nc4n(c(=O)c3c2C)CCC4)CC1 | -7% | x | 15µM* | -1% | 15µM* | 3%
[NH-]c1ncnc2c1N=C[N+]2=CC=CCO | -22% | 10 | 2.6µM* | -1% | 4.1µM* | 6%
COc1ccc(NC(=O)CSc2ccc3c(c2)OCCO3)cc1S(N)(=O)=O | 0% | 19 | u | 2% | u | 0%
CN=c1scc(-c2ccc(Br)cc2)n1C | -12% | -10 | -11% | -25% | -28% | 4%
CC12CCC(=O)C=C1CCC1C2C(O)CC2(C)C(c3csc(N)n3)CCC12 (stereo not given) | -5% | -17 | 3.7µM* | 2% | 3.3µM* | x
O=C(COc1ccc(Br)cc1Cl)Nc1ncn[nH]1 | 100% | x | -10% | 104% | -12% | 2%
C=C(NC(=O)C(=C)NC(=O)c1csc(C2=NC3c4csc(n4)C4NC(=O)c5csc(n5)C(C(C)(O)C(C)O)NC(=O)C5CSC(=N5)/C(=C/C)NC(=O)C(C(C)O)NC(=O)c5csc(n5)C3(CC2)NC(=O)C(C)NC(=O)C(=C)NC(=O)C(=C)NC(=O)C(C(C)C)NC2C=Cc3c(C(C)O)cc(nc3C2O)C(=O)OC4C)n1)C(N)=O (stereo not given) | 8.9µM* | -67* | 1µM* | 0% | 0.92µM* | x
Cc1cccc(N(C)c2nc3ccccc3c3nnc(C)n23)c1 | u | x | u | -31% | 29µM* | 0%
COc1ccc2[nH]cc(C(=O)CN3CC(C)CC(C)C3)c2c1 (stereo not given) | 1% | -3 | 16% | -7% | -22% | x
N#Cc1cccc(CS(=O)(=O)c2ccccc2)c1 | x | x | x | x | x | 4%
COc1ccc(C2=CC(c3ccc(OC)c(OC)c3)n3nnnc3N2)c(OC)c1 (stereo not given) | -3% | 20 | u | -11% | u | 3%
Fc1ccc(-c2noc3ncnc(N4CCN(c5ccccc5)CC4)c23)cc1 | -1% | x | u | 2% | u | 0%
Cc1cccc(C(=O)NC(=S)Nc2ccc(S(=O)(=O)N3CCCCC3)cc2)c1 | 5% | -1 | 18µM* | -1% | 15µM* | 4%
O=C(CSc1nc2ccccc2nc1N1CCOCC1)N1CCN(c2ccccc2)CC1 | u | -27 | 21µM* | -1% | 12µM* | x
CCOC(=O)C1(Cc2cccc(F)c2)CCN(Cc2c(C)nn(CC)c2C)CC1 | -11% | 0 | 23µM* | -21% | u | 3%
COCCNC(=O)CCn1c(=O)c2cc(OC)c(OC)cc2n(CC(=O)Nc2ccccc2OC)c1=O | 0% | x | -3% | -10% | -3% | 6%
CC(=O)Nc1cn(-c2ccccc2)nc1-c1ccccc1 | -2% | -79* | 1% | -9% | 10% | -3%
SMILES | TGFb inhibitor | IL-1B inflam inh | TDP1 cell CPT | HepG2 viability | TDP1 cell noCPT | TDP1 inh
CCCCCCCCCCCCN1[C@@H](CC(=O)O)c2cc(F)ccc2S1(=O)=O | -10% | 52 | u | -29% | 3% | x
CCCCN(CCCC)CCNC(=O)c1cn(CC)c2ccc(S(=O)(=O)N(C)C3CCCCC3)cc2c1=O | 9% | -17 | 4.6µM* | -4% | 6.5µM* | 3%
Cc1ccc(NC(=O)c2nc(S(=O)(=O)Cc3ccccc3F)ncc2Cl)cc1C | u | x | 0.89µM* | -59% | 2µM* | x
COc1ccc(Nc2nc(N)nc(CSC(=S)N3CCN(c4ccccc4)CC3)n2)cc1 | -1% | -15 | u | -61% | 18µM* | 8%
COC(=O)c1ccc(-c2nc(CN3CCN(Cc4cccc(C)c4)CC3)c(C)o2)cc1 | 0% | 7 | u | -8% | 23µM* | x
Cc1cccc(-c2ccc(O)cc2CN2CCN(c3ncc(Cc4ccccc4)cn3)CC2)c1 | x | -7 | u | x | 21µM* | x
O=C(COC(=O)c1ccc[nH]c1=O)NCCCc1ccccc1 | 0% | 4 | -6% | -3% | 11% | 1%
CCCOc1ccc(NC(=O)CC2C(=O)N(c3ccc(Cl)cc3)C(=O)N2CCc2ccncc2)cc1 (stereo not given) | u | x | u | -30% | 26µM* | 8%
Cc1ccc(-c2nc3cc(NC(=O)c4cc(Br)ccc4Cl)ccc3o2)cc1 | -11% | x | 5.8µM* | -15% | 4.6µM* | -5%[12.3 µM]
COc1ccc(OC)c(CNc2sc3c(c2C(=O)Nc2cc(OC)ccc2OC)CCCC3)c1 | 0% | x | u | -14% | u | 8%
Cc1cc(SCC(=O)Nc2ccccc2)n2ncc(-c3ccccc3)c2n1 | u | -55* | u | -88% | -56% | 0%
CC(C)(C)C(=O)Nc1ccc(C(=O)OC2CCCCC2)cc1 | 0% | -30 | 26µM* | -30% | 21µM* | 2%
